# Test results taken from PubChem BioAssay (NCATS).
# Records with an inconclusive call do not appear. Where a call stands in place of a potency, no number is given. The source made the active and inactive calls. Unless noted, calls follow the shape of the dose curve; as a rule, active = well fitted curve in the direction sought with a large enough effect; inconclusive = small, poorly fitted or top-dose-only effect, or another doubt; inactive = no such curve, though single readings can be large; an effect the other way counts as inactive or inconclusive.
# Key:
# [1] = qHTS for differential inhibitors of proliferation of Plasmodium falciparum line Dd2 (AID 1882); details: Potency: Plasmodium falciparum Dd2 proliferation inhibition; also: nearly all actives have a fitted effect of over 65% in size; also: potency is read from the fitted curve at half-maximal effect
# In short: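 SYBR Green I DNA fluorescence read-out, ex 485/em 535 nm. Signals were normalized to 0.29 uM artemisinin and DMSO wells, then corrected using vehicle-only plates flanking each stack. Parasite growth ran 72 h in erythrocytes before lysis.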
# [2] = qHTS for differential inhibitors of proliferation of Plasmodium falciparum line W2 (AID 1883); details: Potency: Plasmodium falciparum W2 proliferation inhibition;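 also: parasites grown with compound for 72 h before lysis and staining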; also: potency is read from the fitted curve at half-maximal effect
# [3] = qHTS for differential inhibitors of proliferation of Plasmodium falciparum line HB3 (AID 1886); details: Potency: Plasmodium falciparum HB3 proliferation inhibition;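 also: parasites grown with compound for 72 h before SYBR Green readout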; also: potency is read from the fitted curve at half-maximal effect
# [4] = biological target: Ferritin light chain (Equus caballus) (UniProt P02791); test: qHTS Validation Assay for Identification of Novel General Anesthetics (AID 2323); also: series mostly up to about 77 µM
# In short: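 Competitive displacement of profluorescent 1-aminoanthracene (1-AMA, 50% saturated solution in PBS) from 10 uM horse-spleen apoferritin. Compounds incubated 10 min at room temperature; fluorescence read at 380 nm excitation/535 nm emission, normalized to free 1-AMA and complex, fitted with four-parameter Hill equation.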
# [5] = biological target: ATP-dependent DNA helicase Q1 (Homo sapiens) (UniProt P46063); test: qHTS Validation Assay for Inhibitors of RecQ-Like Dna Helicase 1 (RECQ1) (AID 2353)
# In short: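 50 nM RECQ1T1 preincubated 15 min with compound in Tris pH 8.0 buffer with MgCl2, DTT, Tween-20 and 2.5 ug/ml poly(dI-dC); started with 200 nM TAMRA/BHQ-2 forked duplex and 2 mM ATP. Unwinding read as fluorescence (525/598 nm), two reads 2 h apart.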
# [6] = biological target: RecQ-like DNA helicase BLM (Homo sapiens) (UniProt P54132); test: qHTS Validation Assay for Inhibitors of Bloom's syndrome helicase (BLM) (AID 2364)
# In short: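 BLM 50 nM in 25 mM Tris-HCl pH 8.0, 5 mM NaCl, 2 mM MgCl2, 1 mM DTT, 0.01% Tween-20, 2.5 ug/ml poly(dI-dC); 15 min cpd preinc, RT. Start: 200 nM forked DNA + 2 mM ATP (final). TAMRA read, 2 reads 2 h apart.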
# [7] = Cytometric Cell-Based qHTS for Inhibitors of the mTORC1 Signaling Pathway in MEF (Tsc2-/-, p53-/-) Cells (AID 2660); also: potency is read from the fitted curve at half-maximal effect
# In short: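 Percent of cells positive for normalized phospho-S6 staining is reported, with the cutoff set from rapamycin (7.5 nM) versus DMSO wells. Tsc2-/-, p53-/- MEFs received compound for 24 hrs.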
# [8] = High Content Imaging Cell-Based qHTS for Inhibitors of the mTORC1 Signaling Pathway in MEF (Tsc2-/-, p53-/-) Cells (AID 2666);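 also: percent of cells scored positive for phospho-rpS6 Ser235/236 immunostaining by imaging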
# In short: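 Read-out: % positive cells per well, with thresholds from highest- and lowest-signal wells, based on phospho-rpS6 (Ser235/236) intensity normalized to Hoechst nuclear stain. Cells: Tsc2-/-, p53-/- MEFs carrying empty vector; compound 24 hrs, 37 degree Celsius.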
# [9] = High Content Imaging Cell-Based qHTS for Inhibitors of the mTORC1 Signaling Pathway in MEF Cells (AID 2667); also: potency is read from the fitted curve at half-maximal effect
# In short: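 MEF (Tsc2-/-, p53-/-, WT Tsc2 re-expressed); cpd 24 h, 37 °C; PFA fix; Alexa-488 anti-p-rpS6 Ser235/236, PI, Hoechst; IN Cell imaging; Hoechst/Alexa-488 intensity ratio; % active cells, thresholds set from rapamycin and DMSO wells.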
# [10] = qHTS Assay for Identification of Small Molecule Inducers of Hypoxia Response (AID 2120; active = well fitted curve in the direction sought with a large enough effect in the signal ratio, with a control signal flat, not every such curve was filed as active; the % refers to the signal ratio)
# In short: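 Induction of beta-lactamase reporter activity was measured in CellSensor HRE-bla ME-180 cells after 17 h compound treatment at 37 degrees C, using CCF4 substrate and the 460nm/530nm emission ratio to derive AC50 values.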
# ATP-dependent DNA helicase Q1 (Homo sapiens), sequence (P46063 whole entry, looked up): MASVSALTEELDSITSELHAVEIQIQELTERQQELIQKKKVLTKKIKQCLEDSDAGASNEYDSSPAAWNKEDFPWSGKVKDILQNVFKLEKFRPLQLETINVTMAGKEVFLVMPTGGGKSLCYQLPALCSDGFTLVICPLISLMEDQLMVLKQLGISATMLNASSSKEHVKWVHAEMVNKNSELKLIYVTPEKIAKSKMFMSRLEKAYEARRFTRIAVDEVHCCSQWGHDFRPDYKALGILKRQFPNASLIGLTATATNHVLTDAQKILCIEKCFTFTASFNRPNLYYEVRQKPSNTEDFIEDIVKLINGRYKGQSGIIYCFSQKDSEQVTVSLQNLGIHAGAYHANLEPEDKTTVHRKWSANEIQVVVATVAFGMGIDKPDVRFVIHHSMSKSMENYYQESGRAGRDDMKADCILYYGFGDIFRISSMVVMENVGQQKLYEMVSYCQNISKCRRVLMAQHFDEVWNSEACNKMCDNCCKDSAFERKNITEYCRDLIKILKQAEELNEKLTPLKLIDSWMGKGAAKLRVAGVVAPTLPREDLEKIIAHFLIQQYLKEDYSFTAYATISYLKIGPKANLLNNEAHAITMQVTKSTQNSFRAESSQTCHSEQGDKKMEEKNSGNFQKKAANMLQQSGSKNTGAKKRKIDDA
# RecQ-like DNA helicase BLM (Homo sapiens), sequence (P54132 whole entry, looked up): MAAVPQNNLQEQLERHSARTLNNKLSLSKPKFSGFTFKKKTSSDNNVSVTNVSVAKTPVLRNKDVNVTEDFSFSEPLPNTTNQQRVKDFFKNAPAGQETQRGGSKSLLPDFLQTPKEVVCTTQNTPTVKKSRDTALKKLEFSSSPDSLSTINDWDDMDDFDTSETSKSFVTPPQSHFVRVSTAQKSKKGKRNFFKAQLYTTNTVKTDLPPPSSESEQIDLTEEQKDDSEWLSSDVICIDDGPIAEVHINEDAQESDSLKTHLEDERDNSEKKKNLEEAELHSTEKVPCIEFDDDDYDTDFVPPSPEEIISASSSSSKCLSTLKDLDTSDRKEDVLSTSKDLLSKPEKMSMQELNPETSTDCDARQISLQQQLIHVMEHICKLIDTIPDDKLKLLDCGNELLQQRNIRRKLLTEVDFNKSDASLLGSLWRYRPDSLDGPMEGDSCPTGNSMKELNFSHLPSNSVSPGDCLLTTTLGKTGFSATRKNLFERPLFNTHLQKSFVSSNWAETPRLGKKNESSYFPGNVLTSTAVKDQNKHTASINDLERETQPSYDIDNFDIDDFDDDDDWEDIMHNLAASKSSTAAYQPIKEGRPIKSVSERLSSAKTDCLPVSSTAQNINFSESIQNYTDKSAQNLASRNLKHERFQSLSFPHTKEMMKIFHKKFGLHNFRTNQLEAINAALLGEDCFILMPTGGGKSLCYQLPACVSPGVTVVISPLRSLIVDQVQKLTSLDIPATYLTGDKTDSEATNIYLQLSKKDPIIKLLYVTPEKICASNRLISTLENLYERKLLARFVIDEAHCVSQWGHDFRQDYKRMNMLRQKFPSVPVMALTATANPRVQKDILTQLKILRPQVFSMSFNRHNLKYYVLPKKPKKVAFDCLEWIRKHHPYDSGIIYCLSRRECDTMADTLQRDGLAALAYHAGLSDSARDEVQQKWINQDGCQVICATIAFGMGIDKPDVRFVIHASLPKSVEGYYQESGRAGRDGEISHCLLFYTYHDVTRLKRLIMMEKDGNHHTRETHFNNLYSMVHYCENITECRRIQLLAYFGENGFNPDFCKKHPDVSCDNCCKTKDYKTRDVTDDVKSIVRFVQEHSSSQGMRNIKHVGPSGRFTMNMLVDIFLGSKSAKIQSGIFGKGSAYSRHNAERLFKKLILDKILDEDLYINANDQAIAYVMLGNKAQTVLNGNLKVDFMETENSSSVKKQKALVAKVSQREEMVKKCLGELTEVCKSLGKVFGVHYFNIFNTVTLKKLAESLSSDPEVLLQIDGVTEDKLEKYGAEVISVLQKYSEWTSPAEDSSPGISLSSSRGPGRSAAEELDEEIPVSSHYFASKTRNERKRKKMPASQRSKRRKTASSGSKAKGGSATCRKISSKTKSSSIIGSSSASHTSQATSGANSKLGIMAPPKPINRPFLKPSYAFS
# Ferritin light chain (Equus caballus), sequence (P02791 2-175 limits assumed): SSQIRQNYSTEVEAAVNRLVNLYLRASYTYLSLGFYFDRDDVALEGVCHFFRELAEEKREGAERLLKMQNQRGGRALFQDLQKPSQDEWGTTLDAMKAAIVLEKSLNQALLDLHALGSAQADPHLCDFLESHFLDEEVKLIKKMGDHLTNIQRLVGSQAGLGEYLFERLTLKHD
SMILES,Potency [1],Potency [2],Potency [3],outcome [4],outcome [5],Potency [6],Potency [7],Potency [8],Potency [9],outcome [10]
CS(=N)(=O)CC[C@H](N)C(=O)O (some centres undefined),inactive,inactive,inactive,inactive,inactive,inactive,inactive,inactive,inactive,–
NC(CCP(=O)(O)O)C(=O)O (centres undefined),inactive,inactive,inactive,inactive,inactive,inactive,inactive,inactive,inactive,–
NC1CC1c1ccccc1 (centres undefined),inactive,10 µM (active),10 µM (active),–,inactive,–,inactive,inactive,inactive,–
NC(=NCCC[C@H](N)C(=O)O)N[N+](=O)[O-],inactive,inactive,inactive,inactive,inactive,–,inactive,inactive,inactive,–
Cc1nc(-c2ccc(-c3ccc(C(=O)N4CCc5cc6c(cc54)C4(CCN(C)CC4)CO6)cc3)c(C)c2)no1,8.91 µM (active),10 µM (active),11.2 µM (active),–,–,inactive,–,–,–,–
Oc1ccc2c3c1O[C@H]1c4[nH]c5c(c4C[C@@]4(O)[C@@H](C2)N(CC2CC2)CC[C@]314)C[C@@]1(O)[C@H]2Cc3ccc(O)c4c3[C@@]1(CCN2CC1CC1)[C@H]5O4,–,12.6 µM (active),12.6 µM (active),inactive,inactive,inactive,inactive,inactive,inactive,–
c1ccc2sc(C3(N4CCCCC4)CCCCC3)cc2c1,–,7.94 µM (active),11.2 µM (active),inactive,inactive,inactive,inactive,inactive,inactive,–
CC[C@@H]1C(=O)OC[C@@H]1Cc1cncn1C,inactive,–,inactive,inactive,inactive,inactive,–,–,–,–
CCCN1CCC[C@H](c2cccc(O)c2)C1,–,11.2 µM (active),inactive,inactive,inactive,–,inactive,inactive,inactive,–
CCCN(CCC)[C@@H]1CCc2ccc(O)cc2C1,–,11.2 µM (active),inactive,inactive,inactive,–,inactive,inactive,inactive,–
CC(Cc1ccc(O)cc1)NCC(O)c1cc(O)cc(O)c1 (centres undefined),inactive,–,–,inactive,–,–,inactive,inactive,inactive,–
CCCN(CCC)C1CCc2ccc(O)cc2C1 (centres undefined),–,7.94 µM (active),11.2 µM (active),inactive,inactive,inactive,inactive,inactive,inactive,–
CNCCc1ccc(O)c(O)c1,–,10 µM (active),–,inactive,inactive,–,inactive,inactive,inactive,–
Cc1c(C(=O)c2cccc3ccccc23)c2cccc3c2n1[C@H](CN1CCOCC1)CO3,–,4.47 µM (active),–,inactive,inactive,–,–,inactive,18.5 µM (active),–
C[C@]12CCC3C(CC[C@H]4C[C@H](O)CC[C@]34C)C1CC[C@@H]2C(=O)CO (some centres undefined),–,10 µM (active),–,inactive,inactive,inactive,inactive,inactive,inactive,–
CC(C)NC(C)Cc1ccc(I)cc1 (centres undefined),–,7.08 µM (active),–,inactive,inactive,inactive,inactive,inactive,inactive,–
Clc1cnc(Oc2ccc(Oc3ncc(Cl)cc3Cl)cc2)c(Cl)c1,inactive,–,inactive,inactive,inactive,inactive,inactive,inactive,inactive,–
COc1ccc2c(c[n+](C)c3c4cc5c(cc4ccc23)OCO5)c1OC,11.2 µM (active),12.6 µM (active),–,inactive,inactive,–,–,inactive,inactive,–
C=CCN1CC[C@]23CCCCC2[C@H]1Cc1ccc(O)cc13 (some centres undefined),–,7.08 µM (active),inactive,inactive,inactive,inactive,inactive,inactive,inactive,–
NCCc1c[nH]c2ccccc12,inactive,–,–,inactive,inactive,inactive,inactive,inactive,inactive,–
CN[C@@H]1C[C@@H](c2ccc(Cl)c(Cl)c2)c2ccccc21,12.6 µM (active),–,–,–,inactive,inactive,18.5 µM (active),–,–,–
CC[C@H](CO)Nc1nc(NCc2ccccc2)c2ncn(C(C)C)c2n1,–,5.62 µM (active),5.62 µM (active),–,–,–,–,–,–,–
NC1CCc2cc(O)c(O)cc2C1 (centres undefined),inactive,14.1 µM (active),–,inactive,inactive,–,inactive,inactive,inactive,–
CCCCCCCCc1ccc(O)cc1,–,–,–,–,–,–,–,–,–,inactive
C[C@@H](N)Cc1cnc[nH]1,inactive,–,inactive,inactive,inactive,–,inactive,inactive,inactive,–
CC(=O)NCCc1c[nH]c2ccccc12,inactive,–,inactive,inactive,inactive,–,inactive,inactive,inactive,–
S=C(NC1CCCCC1)N1CCC(c2cnc[nH]2)CC1,inactive,11.2 µM (active),–,inactive,inactive,–,inactive,inactive,inactive,–
CCCCc1ccc(C(=O)O)nc1,inactive,–,–,inactive,inactive,–,inactive,inactive,inactive,–
CC(=O)[C@H]1CCC2C3CC[C@H]4C[C@H](O)CC[C@]4(C)C3CC[C@@]21C (some centres undefined),inactive,10 µM (active),–,inactive,inactive,–,inactive,inactive,inactive,–
O=C(Cc1ccc(Cl)c(Cl)c1)N1CCCCC1CN1CCCC1 (centres undefined),7.94 µM (active),2 µM (active),–,inactive,inactive,–,inactive,inactive,inactive,–
